# Shown are actives, neighbours in structure and some others; about 12% of the full set was active somewhere.
# BAZ2B block: inhibitors of human BAZ2B bromodomain. Q9UIF8. AlphaScreen BAZ2B-H3K14Ac peptide displacement. Potency, µM (series often up to 114 µM), for the others: top-dose activity change, negative = inhibition, actives largely listed as inhibitors. 360,000 tested, 4.4% active; also: % is scaled to controls: 0 for no effect and ±100 for the full control effect; nearly all actives have a fitted effect of over 60% in size
#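 BAZ2B 50 nM plus b-H3(5-23)K14Ac 50 nM, PBS pH 7.4/0.01% Tween-20, 30 min RT; compound added (max 110 uM), 30 min RT; streptavidin donor/Ni-chelate acceptor beads 10 ug/mL final, 20 min dark; AlphaScreen read.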
# Sfp PPTase inh: inhibitors of Bacillus subtilis Sfp phosphopantetheinyl transferase. Q9F4F7. Biochemical Sfp PPTase activity, qHTS. Potency, µM, inactives show largest response in the series, negative = inhibition, hits mostly inhibitors. 310,000 tested, 3.5% active;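 also: the enzyme is Sfp with the accession as filed and its product quenches rhodamine fluorescence; 0% = enzyme reaction without inhibitor and -100% = no enzyme wells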
#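 Sfp 15 nM + cpd, 15 min RT; start w/ rhodamine-CoA 5 uM, BHQ-2-YbbR 12.5 uM (final); 50 mM Hepes pH 7.6, 10 mM MgCl2, 0.01% NP-40, 0.01% BSA; read 525/598 nm at 0 and 30 min.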
# JMJD2A Tudor: JMJD2A Tudor domain (human) inhibition; O75164; AlphaScreen JMJD2A-Tudor / H3K4me3 peptide binding; Potency, µM (highest dose often 114 µM), for inactives: top-dose activity change, negative = inhibition, actives largely listed as inhibitors; 390,000 tested, 4.4% active; also: % is scaled to controls: 0 for no effect and ±100 for the full control effect; nearly all actives have a fitted effect of over 50% in size
# HP1b chromo inh: HP1-beta chromodomain-methylated histone interaction inhibition; 390,000 tested, 0.56% active; Potency, µM (top dose mostly 114 µM), for inactives: top-dose activity change, negative = inhibition, usual class: inhibitors; AlphaScreen HP1-beta / biotin-H3K9me3 peptide binding; P83916; also: nearly all actives have a fitted effect of over 70% in size
#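 Compound inhibition of the preformed complex between 50 nM HP1-beta and 50 nM biotinylated H3K9me3 peptide was read by AlphaScreen. Buffer was PBS pH 7.4 with 0.01% Tween-20. Incubations ran 30 min at room temperature, with 10 ug/mL donor/acceptor beads.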
# G9a inh: G9a (human) methyltransferase inhibition; Q96KQ7; G9a H3K9 monomethylation, AlphaScreen, 2 h; Potency, µM (highest dose often 102 µM), inactives show top-dose activity, negative = inhibition, actives largely listed as inhibitors; 350,000 tested, 8.8% active; AID 504332; also: % is scaled to controls: 0 for no effect and ±100 for the full control effect; nearly all actives have a fitted effect of over 75% in size
#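 Chemiluminescent proximity detection of H3K9 monomethylation, read after 10 min bead incubation in the dark. Reaction: 20 nM G9a, 500 nM biotin-H3K9 peptide, 20 uM SAM cofactor, 2 h, room temperature, following 15 min enzyme-compound preincubation.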
# L3MBTL1 block: inhibitors of human L3MBTL1. AlphaScreen L3MBTL1–H3K9me1 peptide binding. Potency, µM (highest dose often 57.1 µM), for inactives: at the highest dose activity, negative = inhibition, most hits filed as inhibitors. Q9Y468. 230,000 tested, 0.66% active; also: % is scaled to controls: 0 for no effect and ±100 for the full control effect; nearly all actives have a fitted effect of over 60% in size
#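 Read-out is AlphaScreen signal from streptavidin donor and nickel chelate acceptor beads (10 ug/mL final each) bridging L3MBTL1 (50 nM) and biotinylated K9-monomethylated H3(1-15) peptide (75 nM), after 30 min compound exposure at room temperature.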
# * hit, by the source's call; ? = inconclusive; . = no result shown; [ ] = dose if it differs, or a comment. Calls follow the shape of the dose curve; as a rule, active = well fitted curve in the direction sought with a large enough effect; inconclusive = small, poorly fitted or top-dose-only effect, or another doubt; inactive = no such curve, though single readings can be large; an effect the other way counts as inactive or inconclusive. Potency is read from the fitted curve at half-maximal effect.
SMILES,BAZ2B block,Sfp PPTase inh,JMJD2A Tudor,HP1b chromo inh,G9a inh,L3MBTL1 block
O=c1c(N2CCCCC2)csc2ccc(F)cc12,-22%,.,-31%,14%[57 µM],-35%[59 µM],.
Cc1cc(C)cc(Nc2cc(C(=O)NC3CCC(C)CC3)c3ccccc3n2)c1 (centres undefined),.,.,-15%,14%,5%[59 µM],.
CC(C)C[C@H](NC(=O)OC(C)(C)C)c1n[nH]c(=S)n1N,-18%,-52%,4%,27%,10µM*,2%
CSc1ccc(NC(=O)NCCCN2CCC(Cc3ccccc3)CC2)cc1,40µM*,-8%,?,-10%,?,.
COc1cc(/C=C2/SC(=S)N(Cc3ccccc3)C2=O)cc(Cl)c1O,13µM*,-3%,25µM*,?,45µM*,.
COC(=O)c1c(-c2cccs2)csc1NC(=O)c1cc(OC)cc(OC)c1,-35%,.,-5%,0%,2.8µM*,.
CC(C)(C)CN1CCNC[C@H]1Cc1cccc2ccccc12,-39%,.,-28%,34%,2%[2.33 µM],-5%
CCOC(=O)c1cccc(NC(=O)C2CCN(S(=O)(=O)c3cn(C)cn3)CC2)c1,-1%,.,-1%,26%,19%[59 µM],.
Nc1ccccc1Nc1cc(-c2cccc(Cl)c2)nn1-c1ccccc1,22µM*,15%,22µM*,?,28µM*,?
COc1ccc(C)cc1N=Nc1ccc(O)c2ncccc12,18µM*,5%,8.9µM*,7.9µM*,10µM*,.
COc1ccc(CCN2C(=O)C=CC2=O)cc1OC,.,.,32µM*,?,.,.
COc1ccc(/C=C/C(=O)c2ccccn2)cc1,?,28µM*,-25%,5%,40µM*,?
CC(C)(C)NC[C@@H](O)c1ccc(O)c(CO)n1,.,-7%,.,.,-4%[59 µM],.
COc1ncc2nc(-c3cc(F)cc(F)c3)c(=O)n(C[C@H]3CCCO3)c2n1,.,7%,.,.,5%[12.7 µM],.
O=C(c1ccco1)N1CCC[C@@]2(CCN(C(c3ccccc3)c3ccccc3)C2)C1,.,14%,.,.,-1%[12.7 µM],.
CCCN1CCC(=NNc2ccc(S(=O)(=O)N3CCOCC3)cc2[N+](=O)[O-])CC1,16%,-5%,?,-32%,11%[59 µM],20%
Cc1ccc(Cn2c(-n3nc(C)cc3C)nc3c2c(=O)[nH]c(=O)n3C)cc1,-4%,11%,-3%,28%,-1%,-1%
CCOc1ccc(-n2ccnc2SCC(=O)Nc2nc3ccc(C)cc3s2)cc1,-22%,.,-25%,21%[57 µM],0%[59 µM],.
COc1ccccc1OCCOc1ccc(/C=C2\C(=N)N3N=C(S(C)(=O)=O)SC3=NC2=O)cc1,50µM*,-6%,22µM*,-14%,3%[2.33 µM],.
CCc1ccc(CNC(=O)c2ccc(-n3c(C)cc4c3CCC(C)C4)cc2)cc1 (centres undefined),-20%,.,-28%,0%,-33%[59 µM],.
COc1ccc(N2CCN(C(=O)c3ccc(S(=O)(=O)N4CCCC4)cc3)CC2)cc1,-26%,13%,-31%,-18%,79µM*,.
COc1ccc(-c2ncc3ccccn23)cc1,-16%,79µM*,-30%,14%,-41%,?
CCOc1cc(/C=C2/C(=N)N3N=C(C)SC3=NC2=O)ccc1OS(=O)(=O)c1ccc(C)cc1,8%,4%,-22%,1%,2%,.
C=CCNc1nc(C(=O)OCC(=O)Nc2ccc(S(N)(=O)=O)cc2)cs1,89µM*,.,?,0%,-36%,-24%
CN(C)CCN(Cc1ccco1)C(=O)c1oc2ccccc2c1NC(=O)COc1ccccc1,?,0%,28µM*,?,45µM*,.
SMILES,BAZ2B block,Sfp PPTase inh,JMJD2A Tudor,HP1b chromo inh,G9a inh,L3MBTL1 block
O=C(O)C1C2C=CC(C2)C1C(=O)Nc1cccc(F)c1 (centres undefined),-6%,9%,1%,32%,-28%[59 µM],15%
ON=C1c2cc(OCCN3CCCCC3)ccc2-c2ccc(OCCN3CCCCC3)cc21,?,-9%,?,-4%,.,-1%
COc1ccc(OC)c(NC(=O)CCc2c(C)nc3c(c(C)nn3C(C)(C)C)c2C)c1,-27%,.,-26%,16%,-3%[59 µM],.
O=C(CSc1nc2ccccc2[nH]1)N=Nc1c(O)[nH]c2ccccc12,-30%,-11%,-28%,3%,45µM*,-11%
CCCn1nc(C(=O)Nc2ccc3nc(N4CCOCC4)sc3c2)ccc1=O,-7%,.,-14%,11%,50µM*,2%
COc1ccccc1Nc1nc2c(s1)CCC2,-36%,40µM*,-22%,-5%,25µM*,-7%
CC(C)[C@H](O)CC[C@@H](C)C1CC[C@H]2C3CC=C4C[C@@H](O)CC[C@]4(C)C3CC[C@]12C (some centres undefined),.,-1%,.,.,30%[59 µM],.
Cc1nn(-c2ccccc2)c2c1C(c1cccnc1)N1C=C(S(=O)(=O)N3CCCCC3)C=CC1=N2 (centres undefined),-36%,-1%,?,-30%,79µM*,-8%
CCC(C)(C)n1nnnc1C(c1ccc2ncccc2c1)N1CCN(c2ccc(O)cc2)CC1 (centres undefined),-33%,20µM*,14µM*,13%[57 µM],10µM*,.
O=C(NC1CCCCC1)Sc1ccc(Cl)cc1,57%,28µM*,110%,69%,?,.
Cc1ccc2oc(C(=O)N(Cc3ccncc3)CC3CCCO3)c(C)c2c1 (centres undefined),-19%,6%,-9%,24%,?,.
CCN(CC)S(=O)(=O)c1ccc(NC(=O)CNC2CCCCC2)cc1,79µM*,-23%,5.6µM*,?,25µM*,.
COc1cccc(NC(=O)CN(C)C(=O)c2ccc(N3CCCCC3)c([N+](=O)[O-])c2)c1,?,.,?,-16%,20%[12.7 µM],-13%
O=C(N/N=C/C=C/c1ccco1)c1ccncc1,8%,56µM*,79µM*,?,.,20%
CCOc1ccc(C(=O)/C=C/c2cn(CC(O)CN3CCc4ccccc43)c3ccccc23)cc1 (centres undefined),-26%,.,?,-5%,-27%[59 µM],.
CCCN1C(=O)/C(=C/c2ccc(N3CCOCC3)cc2)NC1=S,-38%,7%,-19%,47%,-4%[59 µM],.
CN1/C(=C\C=C(C#N)C#N)C(C)(C)c2ccccc21,-7%,4%,-17%,16%,13%,6%
COc1ccc(NC(=O)N2CCC(c3nc4ccccc4[nH]3)CC2)cc1,3%,9%,1%,46%,40µM*,.
CCOC12NC(=O)CC(=O)N1C(c1ccccc1)=CS2 (centres undefined),-37%,-10%,-16%,13%,50µM*,0%
CCOCC(=O)Nc1nnc(C)s1,11%,-1%,-2%,18%,45µM*,-4%
CN(C)CCNC(=O)CN1C(=O)CCn2nc(-c3cn(C)c4ccccc34)cc21,-18%,.,-26%,17%[57 µM],-1%[59 µM],.
CCc1nnc(SCC(=O)Nc2ccc(C(C)=O)cc2)nc1CC,56µM*,-2%,-16%,-1%,-6%[12.7 µM],.

# Source: PubChem (National Center for Advancing Translational Sciences (NCATS))
